Assay outcomes as filed in PubChem BioAssay.
TRHR enhancer = qHTS for Small Molecule Agonists and Allosteric Enhancers of Human TRH Receptor: Primary Screen for Enhancers; Thyrotropin-releasing hormone receptor (Homo sapiens), P34981; TRHR cells, fluo-8 calcium fluorescence, EC20 TRH enhancement; 360,000 tested, 0.66% active; enhancement, % at 2 µM; in the data active means enhancement above about 30%; further: 0% is about no effect
Target sequence (P34981 whole entry, looked up): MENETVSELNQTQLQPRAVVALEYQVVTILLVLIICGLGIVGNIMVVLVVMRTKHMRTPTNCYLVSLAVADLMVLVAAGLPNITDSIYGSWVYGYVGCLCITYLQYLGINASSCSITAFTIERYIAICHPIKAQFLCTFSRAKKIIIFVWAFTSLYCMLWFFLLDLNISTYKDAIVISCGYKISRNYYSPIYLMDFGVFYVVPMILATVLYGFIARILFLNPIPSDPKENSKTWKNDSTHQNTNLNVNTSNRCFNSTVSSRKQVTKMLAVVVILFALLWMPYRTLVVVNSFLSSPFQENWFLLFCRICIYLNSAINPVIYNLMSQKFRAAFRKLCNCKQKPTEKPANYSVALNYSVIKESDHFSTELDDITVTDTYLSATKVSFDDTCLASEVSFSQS
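Enhancer read-out: after compound pinning and an initial kinetic agonist-mode read, an EC20 of TRH (10 nM final) was injected and fluo-8 calcium signal (Ex 480/Em 530) followed at 1 s/cycle for 100 cycles in TRHR-expressing cells.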
D1 antag = Antagonist of Human D 1 Dopamine Receptor: qHTS; 360,000 tested, 3.2% active; AID 504652, 2011; D(1A) dopamine receptor (Homo sapiens), P21728; HEK293 TREx D1 cells, calcium flux, dopamine EC80; hits give low values; activity change, negative = inhibition, % at 10 µM; in the data active means activity change below about -30%; further: on the % scale 0 is the no-effect control and ±100 the full control effect
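Tetracycline-induced HEK293 T-REx cells with force-coupled D1 receptor were loaded with a no-wash calcium dye. Compound was added after a 10 s baseline and read kinetically for 180 s; EC80 dopamine was then added and calcium flux followed another 180 s.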
TRHR agonist = qHTS for Small Molecule Agonists and Allosteric Enhancers of Human TRH Receptor: Primary Screen for Agonists; 360,000 tested, 0.18% active; Thyrotropin-releasing hormone receptor (Homo sapiens), P34981; TRHR cells, calcium flux fluo-8, FDSS agonist mode; activation, % at 2 µM; further: 0% is about no effect
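Steps: seed TRHR cells overnight; add fluo-8 no-wash Ca dye, RT 30 min–1.5 h; record 10 s baseline; pin-transfer compounds; monitor fluorescence 1 cycle/s for the agonist window. Calcium increases flag candidate agonists.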
D1 potentiator = Potentiators of Human D1 Dopamine Receptor: qHTS; D(1A) dopamine receptor (Homo sapiens), P21728; HEK293 TREx D1 cells, calcium flux, dopamine EC20 potentiation; potentiation, % at 10 µM; 360,000 tested, 0.036% active; AID 504651, 2011; in the data active means potentiation above about 30%; further: 0% is about no effect
D1 agonist = Allosteric Agonists of the Human D1 Dopamine Receptor: qHTS. D(1A) dopamine receptor (Homo sapiens), P21728. 360,000 tested, 1% active. activation, % at 2 µM. AID 504660, 2011. HEK293 T-REx D1 cells, calcium flux, agonist mode; further: 0% is about no effect
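Inducible HEK293 T-REx D1 cells, force-coupled to calcium signalling, were plated at 4000 cells/well with tetracycline and held overnight at 30 C. After no-wash calcium dye loading, compound-evoked calcium rise over 180 s flagged agonists.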
Starred values were filed as active, the others as inactive; . = not tested or not shown. Most compounds without a hit are left out; they make up all but 4.7% or so of the library. Unless noted, no stated cut-off is given here; in the data, active means activation above about 30%; inactive means the rest.

SMILES	TRHR enhancer	D1 antag	TRHR agonist	D1 potentiator	D1 agonist
Cc1ccc(Cc2cnc(NC(=O)C3CCCO3)s2)cc1 (centres undefined)	-0.8	14.2	0.4	6.7	1.9
O=C(Nc1ccc(Cl)cc1C(F)(F)F)c1cc(S(=O)(=O)NCc2ccccc2)ccc1F	6.2	11.3	0.6	-1.4	1.3
N#CC1=C(N)OC2=C(CC/C2=C\c2ccccc2Cl)C1c1ccccc1Cl (centres undefined)	16.2	0.9	11.7	-6.5	35.3*
COc1cc(N)c(Cl)cc1C(=O)N[C@@H]1CCN(CCCOc2ccc(F)cc2)C[C@@H]1OC	-6.1	-58.5*	-0.5	-3.2	3.7
Cc1nn2c(-c3cccnc3)ccnc2c1-c1ccccc1	-1.1	-44.2*	-0.4	-8.0	4.1
CCCCN(C)CCCNC(=O)Cn1ncc2c3ccccc3n(Cc3cc(C)ccc3C)c2c1=O	3.6	-0.3	-1.9	-1.4	96.2*
Cn1c(SCC(=O)Nc2ccc(F)cc2)nnc1C1CC1	-4.1	-0.7	0.6	-5.8	0.6
COc1ccccc1CN(C)S(=O)(=O)c1cccs1	0.3	-8.5	-0.2	-5.6	0.4
CN(Cc1ccccc1)C(=S)NC(=O)c1ccccc1	30.8*	8.9	-0.1	2.9	4.8
Cc1ccc(CSc2nc3cccnc3n2Cc2nc(-c3ccccc3F)oc2C)cc1	10.3	-0.2	1.0	-1.9	5.7
CN(CC1CCCN(CCc2ccc(Cl)cc2)C1)C(=O)CC(F)(F)F (centres undefined)	-14.9	-19.8	0.9	-11.0	0.5
C/C(=N\NC(=O)c1ccncc1)c1cc2ccccc2o1	2.2	-25.8	-0.3	-3.4	-0.2
O=C(CC1CCCCC1)Nc1nc2ccccc2s1	36.1*	-8.8	1.3	2.5	5.8
Cc1nccc(-c2cccc(N/N=C(\C#N)C(=O)c3ccccc3)c2)n1	17.7	4.5	0.2	-0.8	6.8
CCOc1ccc(CN2CCN(c3cc(C)nc4c5c(C)cc(C)nc5nn34)CC2)cc1	3.5	6.8	-0.8	-3.6	0.6
Cc1ccc(C)n1-c1nnc(N2CCCC(C(=O)Nc3ccccc3Br)C2)s1 (centres undefined)	0.3	1.6	-1.9	-1.1	0.1
COc1ccccc1NC(=O)c1oc2ccccc2c1NC(=O)Cc1ccccc1	-10.3	14.3	0.0	-3.0	1.3
c1ccc(Nc2nc3ccccc3o2)cc1	2.6	3.5	0.8	-2.4	-0.8
COCc1cc(C)nc(SCc2ccc([N+](=O)[O-])cc2)c1C#N	2.6	0.2	-0.3	44.4*	8.2
O=C(/C=C/c1ccccc1)C1=C(O)C(=O)N(CCO)C1c1ccc2c(c1)OCO2 (centres undefined)	36.2*	-5.7	-1.0	-5.5	2.0
COc1cccc(COC(=O)C2CCN(S(=O)(=O)c3ccc(F)cc3)CC2)c1OC	-16.5	-9.1	1.1	-6.0	30.8*
COc1cccc(C(=O)NC2CCN(CC(=O)Nc3c(C)cc(C)cc3C)CC2)c1	-2.3	-12.7	-0.8	-6.3	-0.1
O=S(=O)(Nc1ccccc1)c1ccc(Oc2ncc(C(F)(F)F)cc2Cl)cc1	1.9	-3.3	2.7	-1.7	31.6*
COc1ccccc1CNCC(O)(c1ccc(Cl)cc1)c1ccc(Cl)cc1	1.9	23.0	0.7	1.2	6.4
CSC1=N/C(=C\c2cccnc2)C(=O)N1c1ccccc1	-1.8	-43.2*	-0.4	-9.1	3.1
SMILES	TRHR enhancer	D1 antag	TRHR agonist	D1 potentiator	D1 agonist
O=c1cc(CN2CCN(S(=O)(=O)c3ccc(Cl)cc3)CC2)nc2sc(-c3ccccc3F)nn12	-2.8	-36.6*	-0.5	-2.8	-1.1
CCOC(=O)C1=C(C)NC(C)=C(C(=O)OCCNC(=O)c2cccnc2)C1c1cccc([N+](=O)[O-])c1 (centres undefined)	-3.4	1.3	-1.3	-6.0	1.1
CN1CCN(C(=O)C2(NC(=O)Nc3cccc(F)c3)CCCCC2)CC1	-4.8	-30.0*	0.3	-4.0	2.5
O=C(Nc1ncc(Cc2cccc(C(F)(F)F)c2)s1)C1CCCO1 (centres undefined)	6.4	-39.6*	0.8	-5.3	6.2
Cc1cccc(N2CCN(c3ncnc4c3nc3n4CCCCC3)CC2C)c1 (centres undefined)	-5.8	-7.4	-0.9	0.1	4.0
CCOC(=O)/C=C1\NC(C)(C)Cc2cc(OC)c(OC)cc21	21.9	-40.6*	1.2	-6.0	0.1
Cc1ccc(C2C3=C(CCCC3=O)OC3=C2C(=O)CCC3)cc1	39.9*	0.3	-1.2	1.2	2.6
CCc1ccccc1Nc1nn2c(=O)c3ccc(C(=O)NCc4cccs4)cc3nc2s1	7.2	14.8	1.5	-1.1	6.4
Cc1ccc(S(=O)(=O)N2CCC(C(=O)NCCc3ccccn3)CC2)cc1	-2.1	-57.6*	-1.2	-7.0	1.4
COc1cc(-c2noc(-c3nnn(-c4ccc(Cl)cc4)c3C)n2)cc(OC)c1OC	5.2	-33.2*	-0.3	0.4	1.7
CC1(C)Cc2cccc(OCC(=O)N3CCN(c4ccccc4F)CC3)c2O1	7.1	-69.3*	-0.4	-4.5	4.3
COc1cc(/C=N/NC(=O)c2ccc3nc[nH]c3c2)cc(OC)c1OC	14.4	7.1	1.6	-1.4	0.0
COc1ccc(-c2nc(=S)c3ccc4ccccc4c3[nH]2)cc1	2.5	-68.2*	-0.5	-11.6	3.5
Cc1ccc(CNS(=O)(=O)c2ccc(C(C)(C)C)cc2)n1C	0.6	-30.6*	0.1	-17.9	2.9
Cc1nnc(SCc2cc(=O)n3cccc(C)c3n2)s1	5.6	-47.0*	0.0	2.2	-0.5
O=C(NCCN1CCCC1)c1ccc(Br)cc1	9.4	4.9	0.2	31.4*	0.8
Cc1cc(N2CCOCC2)ccc1/C=C\[N+](=O)[O-]	1.1	11.2	12.8	-2.4	47.3*
O=C(NCCCN1CCN(c2cccc(Cl)c2)CC1)Nc1ccccc1C(F)(F)F	-3.7	-55.3*	-0.2	-1.4	32.4*
O=C(CCn1cncn1)N1CCCC(N2CCN(c3ccc(F)cc3)CC2)C1 (centres undefined)	19.3	9.9	1.4	-8.1	1.3
Cc1ccc(NC2CCCN(C(=O)c3ccnc(Cl)c3)C2)cc1C (centres undefined)	-0.1	1.6	-0.3	2.2	3.4
Cc1cc(NC(=O)CCc2nc3cccnc3n2-c2ccccc2)ccc1Br	-6.7	4.6	-0.2	2.1	-2.7
CCOc1ccc(S(=O)(=O)Nc2ccc(C(=O)NCC(c3ccccc3)N(C)C)cc2)cc1 (centres undefined)	-3.4	-5.1	0.7	-2.0	3.6
Cc1[nH]c2ccccc2c1/C=N/NC(=O)c1cccs1	2.2	-12.7	0.1	0.5	0.2
CSCC[C@H](NC(=O)OC(C)(C)C)C(=O)N1CCC(C(=O)N[C@@H](C)C(=O)NCc2ccc(F)cc2)CC1	-1.5	8.0	0.8	0.5	1.4
